aSyn 5UTR act = Activators via SNCA 5'UTR binding, MLPCN; alpha-synuclein 5'UTR reporter, activators screen; activity score, % (tested at 7.5 µM), hits read low; hit rate 7.1% among 300,000; in the data active = activity score below about -60%
Active calls of the source: *. Only a sample is shown.

SMILES | aSyn 5UTR act
Nc1nonc1-n1nnc(C(=O)N/N=C/c2ccc(OCc3cccc(Cl)c3)cc2)c1CN1CCCCC1 | -135.7*
C/C(=N\NC(=O)c1nnn(-c2nonc2N)c1CN1CCc2ccccc21)c1ccccc1O | 75.2
COC(=O)c1oc2ccc(OC)cc2c1N | -76.1*
COc1cccc(C(=O)Nc2ccc(NC(=O)C3CC3)cn2)c1 | -157.3*
CCOC(=O)c1ccc(N/C=C2\CCCCC2=O)cc1 | -127.1*
Brc1ccc(N=NNc2ccccc2)cc1 | -188.4*
Cc1cc(N)ccc1N=Nc1c(C)n(C)n(-c2ccccc2)c1=O | -73.2*
CCC(NC(=O)c1cc(COc2ccc(Cl)cc2OC)on1)c1ccncc1 (stereo unspecified) | -120.8*
O=[N+]([O-])c1ccc(-c2cn3ccccc3n2)cc1 | -147.8*
CCOc1ccccc1C(=O)Nc1c[nH]c(=O)[nH]c1=O | 61.6
Cc1ccc(C(=O)Nc2ccc(CN3CCS(=O)(=O)CC3)cc2)cc1C | -78.1*
COc1ccccc1NC(=O)c1cnc2n(c1=O)CCS2 | -133.1*
COc1cc(CNc2ccc3c(c2)CCC3)cc(OC)c1O | -225.8*
Cc1ccc(-n2nnc3ccccc3c2=O)cc1C | -149.7*
COc1ccc(S(=O)(=O)n2ccc(-c3ccc4c(c3)CCC(C)(C)O4)n2)cc1 | -103.4*
CCS(=O)(=O)NCCc1csc(-c2ccccc2)n1 | -63.2*
O=C(NCc1ccncc1)C(=O)N/N=C/c1ccc(OCc2ccccc2)cc1 | -92.7*
Clc1ccc(-n2nnc(-c3cccnc3Cl)n2)cc1Cl | -108.5*
Cc1cc(CNC(=O)c2ccc3nc(Cc4ccccc4F)oc3c2)nn1C | -134.6*
Cc1cc(C)c(C#N)c(SCc2cn3c(C)cccc3n2)n1 | -104.4*
[2H]C(CCOS(N)(=O)=O)c1ccc(C(C)(C)C)cc1 (stereo unspecified) | 80.0
CCCC#Cc1ccc2c(c1)COc1c3ccccc3nn1-2 | -75.7*
CCCSc1ccc2nc(-c3ccccc3)cn2c1 | 110.9
COc1ccc(-c2cc(C(=O)N3CCCc4ccccc43)no2)cc1 | -107.4*
c1ccc2nc3c(nc2c1)[nH]c1ccccc13 | -170.6*
SMILES | aSyn 5UTR act
c1ccc2c(Nc3nc4c(s3)CCCC4)cccc2c1 | -157.0*
Clc1ccc(-c2nc(-c3ccncc3)no2)c(Cl)c1 | -103.7*
CCc1ccccc1NC(=O)c1cc(-c2cccs2)on1 | -125.3*
CCOc1ccc(NC(=O)c2ccccc2-c2ccccc2C(=O)O)cc1 | -62.8*
N=c1c2c(n(Cc3cccc(Cl)c3)c3c1CCC3)CCCC2 | 54.6
CN(C)S(=O)(=O)Oc1cccc(C(=O)Nc2ccc([N+](=O)[O-])cc2)c1 | -168.3*
O=C(O)c1ccc(-c2noc(-c3cccc(C(F)(F)F)c3)n2)cc1 | -82.6*
COc1ccc(Oc2cnc3ccccc3n2)cc1 | -64.5*
CCCNC(=O)COCc1cc(-c2ccc3c(c2)OCO3)on1 | -65.7*
CC(C)c1ccc(N=C2N=C(N)c3ccccc32)cc1 | -132.4*
Oc1c(C=NCc2ccccc2)sc2ccccc12 | -103.4*
N#Cc1c(NC(=S)NC(=O)c2ccccc2)sc2c1CCC2 | -126.5*
CC1CCc2nc(NC(=O)C3CC3)sc2C1 (stereo unspecified) | -137.8*
CSc1ccc(-c2nc(CSCC(=O)N3CCOCC3)c(C)o2)cc1 | -77.5*
CN(c1ccccc1)S(=O)(=O)c1cccc(NC(=O)c2cc3ccccc3oc2=O)c1 | -106.0*
N/C(=N\OC(=O)c1ccco1)c1ccc(Br)cc1 | -199.7*
O=C(O)c1ccc(Cn2cnc3scc(-c4ccccc4)c3c2=O)cc1 | -142.4*
CCCN(CCC)CCNC(=O)c1cc2c(-c3ccccc3F)nn(C)c2s1 | -61.7*
CCOC(=O)c1oc2ccc(/C=N/O)c(Cl)c2c1C | -140.4*
COCCNC(=O)C(c1cccnc1)N(Cc1ccccc1)C(=O)Cn1nnc2ccccc21 (stereo unspecified) | -64.7*
COc1ccc(O)c(C(=O)CC(=O)c2ccc(F)cc2)c1 | 73.3
CC(C)C(=O)Nc1ccc2oc(-c3cc(F)c(F)cc3Cl)nc2c1 | -153.7*
N#C/C(=N\Nc1ccc(Cl)c(Cl)c1)C(=O)C1CC1 | -97.3*
c1ccc(OCCOc2ncnc3ccccc23)cc1 | -183.7*
O=C(Nc1cccc(Cl)c1N1CCCC1)c1cccc(-c2cc3ccccc3oc2=O)c1 | -100.9*
SMILES | aSyn 5UTR act
COc1cccc(NC(=O)c2ccn(C)n2)c1 | -73.5*
Cc1cc(C(=O)Nc2ccccc2)oc(=O)c1 | -84.7*
Cc1ccc(-c2cc(-c3ccccc3[N+](=O)[O-])[nH]n2)c(O)c1 | -343.4*
O=C(c1ccc(Cl)c([N+](=O)[O-])c1)N(c1ccccn1)c1ccccn1 | -97.5*
COC(=O)c1ccc(NC(=O)c2ccc3nc(C)sc3c2)cc1 | -179.8*
O=C(NNC1=NCCCCC1)Nc1ccc(Cl)cc1 | -67.6*
CC1CCCCN1C(=O)CSc1nnc(-c2ccc(Cl)s2)o1 (stereo unspecified) | -69.4*
O=[N+]([O-])c1cc(/C=N/N2CCCCC2)ccc1Cl | -89.4*
CCOc1ccc(C(=O)Nc2cccc(-c3ccc(N4CCOCC4)nn3)c2)cc1OCC | -69.2*
COc1ccccc1CNc1ccc2c(c1)CCC2 | -82.0*
Cc1ccc(C(=O)Nc2cccc(C(F)(F)F)c2)cc1NC(=O)c1cnnc2ccccc12 | 64.2
COc1cc(CO)ccc1OCc1ccc(Cl)nc1 | -102.5*
Cc1nc(N)sc1N=Nc1ccc(F)cc1 | -106.9*
COc1ccc(N(C)C2=NS(=O)(=O)c3ccccc32)cc1 | -70.4*
COc1ccc(C)cc1NC(=O)c1cc2ccccc2o1 | -146.8*
COc1ccc(CNC(=S)Nc2ccc(F)c(Cl)c2)cc1 | -109.4*
Nc1nc2ccccc2n1/N=C/c1ccc(Br)cc1 | -138.9*
O=C(Nc1ccc2cccnc2c1)c1ccc(Br)cc1 | -64.6*
O=C(Cc1ccccc1)Nc1nc2ccccc2s1 | -102.2*
O=c1c2ccccc2sc2ccc(NCCCN3CCOCC3)cc12 | -158.4*
O=C(/C=C/c1ccc2c(c1)OCO2)Nc1nncs1 | -115.1*
CC(=O)C(C)Oc1ccc2c3c(c(=O)oc2c1)CCCCC3 (stereo unspecified) | -109.2*
N/C(=N\OC(=O)CSc1ccccc1)c1ccc([N+](=O)[O-])cc1 | -121.0*
Cn1nnnc1N=N/C(=N/Nc1ccccc1)c1ccccc1 | 103.6
CC1(C)CC(=O)/C(=N/Nc2ccc(Cl)cc2)CO1 | -230.1*
SMILES | aSyn 5UTR act
CCOc1ccc2c(c1)c(N=O)c(O)n2C | -64.9*
COc1cccc2cc(C(=O)NCCc3ccccc3)oc12 | -83.5*
COc1ccc(-c2nsc3c(N4CCCCC4C)ncnc23)cc1 (stereo unspecified) | 89.8
Cc1ccc(N2C(=O)CC(Sc3nc(C)cc(C)n3)C2=O)cc1 (stereo unspecified) | -62.7*
O=[N+]([O-])c1cccc(N2Cc3ccccc3C2)c1 | -113.3*
COc1ccc2nc(N3CCCCC3)c(C#N)cc2c1 | -110.1*
CC(=O)Nc1ccc(C(=O)NCCc2ccccc2)cc1 | -131.3*
COc1ccc(NC(=O)c2ccc(Oc3ncccn3)cc2)cc1 | -84.1*
Fc1ccc(OCc2nc3ccccc3s2)cc1 | -178.3*
Cc1ccccc1OCC(O)Cn1c(=N)n(Cc2ccccc2)c2ccccc21 (stereo unspecified) | 113.2
Cc1ccnc(NC(=S)NC(=O)c2cccs2)c1 | -270.4*
Cc1cc(SCC(=O)c2ccccc2)nc(=O)[nH]1 | -106.7*
Cc1cc2ccccn2c1C(=O)Nc1ccc(Cl)cc1 | -116.7*
c1ccc(CCNc2ccnc3cc4ccccc4cc23)cc1 | 116.7
CCOc1ccc(C(=O)Nc2ccccc2C(=O)O)cc1 | -89.5*
Cc1csc(NC(=O)Nc2cccc(Cl)c2)n1 | -202.7*
